# Reference: PubChem BioAssay AID624246 (National Center for Advancing Translational Sciences (NCATS), 2012)
# In all, about 370,000 compounds went through this assay and about 100 (0.027%) were called active. What follows is part of a selection rich in actives, with near analogues and random picks from the rest. A number with no mark means an inactive call. Calls follow the shape of the dose curve; as a rule, active = well fitted inhibition curve with a large enough effect in the polarisation, with a control signal flat; inconclusive = small, poorly fitted or top-dose-only effect, or effect the other way, or a change in a side signal; inactive = no such curve, though single readings can be large or run the other way; the % refers to the polarisation.
# Target: Transcriptional regulator ERG (Homo sapiens) (UniProt P11308)
# Assay: qHTS for Small Molecule Inhibitors of the ERG Ets/DNA interaction; as to FP activity, negative = inhibition: % of control where 0% means no effect
# Settings: fluorescence polarization, His-ERG Ets domain / labelled DNA; series mostly up to 76.9 µM; FP activity, negative = inhibition: at the top concentration
# Description: The Ets family of proteins is a family of ~30 conserved transcription factors defined by the presence of an ~85 amino acid domain referred to as the Ets domain, which mediates sequence-specific DNA binding to a core DNA element GGAA/T.The Ets family member ERG has been linked to several neoplasms. […] More extensive studies of the effects of over-expression of ERG in prostate cells have recently been carried out and have shown that over-expression of ERG results in increased invasion. […] We will carry out a high throughout screen to identify inhibitors of the interaction between ERG and DNA using a fluorescence polarization (FP) assay with a His-tagged ERG Ets domain and fluorescently-labeled DNA probes to develop small molecule inhibitors of this interaction as probes to test this hypothesis and lay the groundwork for the development of targeted therapies against ERG. NIH Molecular Libraries Probe Production Network [MLPCN] NIH Chemical Genomics Center [NCGC] Grant: NS066464 PI Name: John Bushweller, University of Virgina
# 1.5 ul of protein solution (1 uM ERG domain in 300mM KCl, 50mM Tris-HCl, 1mM EDTA, 1mM DTT, pH 7.5); 20 nl Control plate and compound library plate; 1.5 ul mixture of 5 nM Fluorescein-DNA and 100nM Texas-615-DNA solution in same buffer as above solution; measure fluorescence polarization sequentially for fluorescein (Excitation = 480 nm, Emission = 535s, 535p nm) and Texas red (Excitation = 555 nm, Emission = 632s, 632p nm).
# Potency is read from the fitted curve at half-maximal effect.
# Sequence of Transcriptional regulator ERG (Homo sapiens) (P11308 whole entry, looked up): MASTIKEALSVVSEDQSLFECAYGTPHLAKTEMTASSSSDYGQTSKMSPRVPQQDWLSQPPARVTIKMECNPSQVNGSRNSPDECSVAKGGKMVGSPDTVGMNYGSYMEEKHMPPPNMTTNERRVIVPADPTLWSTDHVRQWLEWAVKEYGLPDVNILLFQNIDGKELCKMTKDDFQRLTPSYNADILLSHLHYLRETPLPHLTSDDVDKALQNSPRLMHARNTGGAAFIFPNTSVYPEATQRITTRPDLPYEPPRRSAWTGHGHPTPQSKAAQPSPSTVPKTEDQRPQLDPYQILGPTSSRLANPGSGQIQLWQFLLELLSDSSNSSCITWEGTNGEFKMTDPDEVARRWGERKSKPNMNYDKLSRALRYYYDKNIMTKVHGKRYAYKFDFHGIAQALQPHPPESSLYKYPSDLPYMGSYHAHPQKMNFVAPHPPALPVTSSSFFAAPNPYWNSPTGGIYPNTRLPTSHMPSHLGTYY
SMILES,"FP activity, negative = inhibition [%]",Potency
Cc1nn2c(=O)cc(COC(=O)CNC(=O)c3ccc(F)cc3)nc2s1,-9.84,–
Cc1c(CNC2CCCCC2)c(C(=O)O)c(C)n1Cc1cccc(Cl)c1,-2.9,–
C/C(=N/NC(=O)CCc1ccccc1)c1ccco1,–,28.2 µM (active)
COc1ccc(C(=O)NCC(c2ccc(N(C)C)cc2)N2CCc3ccccc32)c(OC)c1 (configuration not stated),2.3,–
COc1ccc(C)cc1NC(=O)COCc1cc(-c2cccs2)on1,8,–
O=C(CSc1nc(=O)[nH]c2c1CCCC2)Nc1cc(C(F)(F)F)ccc1Cl,-2.51,–
O=C(NCCc1ccc(Cl)cc1)c1ccc2nc(CCc3ccccc3)oc2c1,-3.36,–
Cc1cccc(C(=O)Nc2ccc(S(=O)(=O)N3CCCCC3c3cccnc3)cc2)c1 (configuration not stated),3.94,–
Cc1cc(C)nc(NS(=O)(=O)c2ccc(NC(=O)c3cc(=O)c4ccc(C)c(C)c4o3)cc2)n1,5.27,–
Cc1cccc(N2CCN(C(=O)c3cnc(N4CCCC4)nc3C)CC2)c1C,-2.02,–
Cc1ccc(CCNC(=O)C2CCN(c3nnc(-n4cccc4CNc4ccc(C)cc4)s3)CC2)cc1,0.384,–
COc1ccc(-c2nc(CN3CCC(C(=O)NCCN(CC(C)C)CC(C)C)CC3)c(C)o2)cc1OC,4.85,–
CC(=O)Nc1cccc(NC(=O)CSc2nccn2Cc2ccc3c(c2)OCO3)c1,3.24,–
COc1ccc(CCNC(=O)c2ccc(CSCc3ccc(C)cc3)o2)cc1OC,-0.298,–
COc1ccc(CCNC(=O)c2c3c(nc4ccccc24)C(=O)N(C2CCCCC2)C3)cc1OC,0.33,–
COc1cccc(Cn2c(SCc3ccc(C(=O)N4CCCCC4)cc3)nc3ccncc32)c1,-1.17,–
COc1cc(NC(=O)CCn2nc(C)cc2C)cc(OC)c1OC,5.03,–
CCC(=O)N1CCc2cc(Br)cc(S(=O)(=O)Nc3ccc(C)cc3C)c21,0.336,–
Cc1ccc(C)c(N2CCN(CCCNC(=O)Nc3ccc(Cl)cc3)CC2)c1,1.63,–
CC(C)c1ccc(OCC(=O)N(Cc2ccc(N(C)C)cc2)C2CCS(=O)(=O)C2)cc1 (configuration not stated),-0.0046,–
CCOC(=O)c1cccc(NC(=O)C(Cc2ccccc2)NS(=O)(=O)c2cccc3nsnc23)c1 (configuration not stated),-2.33,–
Cc1ccc(C)c(N2CCN(C(=O)Cn3ncc4c(=O)oc5ccc(C)cc5c43)CC2)c1,-2.21,–
Cc1ccc(N2CC(NC(=O)Cc3cccs3)CC2=O)cc1 (configuration not stated),-1.63,–
Cc1ccc(NC(=O)CSc2nc3ccccc3c3nc(CCn4cncc4C)nn23)cc1F,-3.62,–

SMILES,"FP activity, negative = inhibition [%]",Potency
CCOc1ccc(OCC)c(NC(=O)CN(c2ccc(C)cc2)S(=O)(=O)c2c(C)n[nH]c2C)c1,0.183,–
COc1cccc(N=C2SC(C(=O)Nc3cccc(Cl)c3)CC(=O)N2C)c1 (configuration not stated),-5.94,–
CCOc1ccc(-c2cc3nc(C4CCN(C(=O)OC(C)(C)C)CC4)c(C(=O)Nc4ccc(C(=O)OC)cc4)cn3n2)cc1,5.08,–
Cc1ccccc1-c1nc2scc(CCNC(=O)C(=O)Nc3ccc(F)cc3F)n2n1,-7.04,–
Cc1ccc(C(=O)Nc2ccc3[nH]c(=O)c(=O)[nH]c3c2)cc1,10.2,–
CCc1ccc(S(=O)(=O)c2nnn3c2nc(N2CCN(CC)CC2)c2sccc23)cc1,6.31,–
COc1ccccc1CNC(=O)c1ccccc1NC(=O)c1nsc2ccccc12,0.107,–
O=C(CNC(=O)c1ccco1)OCC(=O)c1ccccc1,-7.95,–
COCCn1c(C)cc(C(=O)COC(=O)CNC(=O)c2ccco2)c1C,–,7.94 µM (active)
COc1ccccc1CN1CCC(CNC(=O)c2cnn(-c3ccccc3Cl)c2C2CCN(C(=O)OC(C)(C)C)CC2)CC1,2.12,–
CCc1ccc(CNC(=O)c2ccc(CS(=O)c3ccc(Br)cc3)o2)cc1 (configuration not stated),-7.46,–
CC1CCN(C(=O)Cn2c(=O)n(-c3ccc(Cl)cc3)c(=O)c3c4c(sc32)CCC4)CC1,4.19,–
Fc1ccccc1Oc1ncnc2c1oc1ccccc12,-0.355,–
CCCN1CCc2nc(N3CCN(C)CC3)ncc2C1,1.55,–
CCCn1c2ccccc2c2cnn(CC(=O)N3CCCC(C(=O)OCC)C3)c(=O)c21 (configuration not stated),1.31,–
CC(C)c1ccc(NC(=O)C2CCN(c3nc(-c4ccc(C(C)C)cc4)no3)CC2)cc1,2.37,–
COc1ccc(NC(C)=O)cc1NC(=O)CN1CCN(c2ccc(F)cc2)CC1,2.77,–
COc1ccccc1-c1cc2nc(C)c(CCC(=O)O)c(C)n2n1,-0.16,–
COc1ccc(Br)cc1C1CC(=O)Nc2c1c(C)nn2-c1nc(C)cc(C)n1 (configuration not stated),-7.83,–
CCOc1ccc(-c2nonc2NC(=O)c2oc3ccc(C)cc3c2C)cc1OCC,0.0958,–
CCN(CCCNC(=O)Cn1ncc2c3ccccc3n(C)c2c1=O)Cc1ccccc1,-2.87,–
COc1ccc(CCNC(=O)c2ccc(-n3c(C)cc4c3CCCC4)cc2)cc1OC,-3.33,–
Cc1ccc(-n2ncc(C(=O)N(C)Cc3ccccc3)c2-n2cccc2)cc1,-2.68,–
